# Source: ChEMBL document CHEMBL1201862, “PubChem BioAssay data set” (2004)
# About 3,900 (7.5%) of roughly 52,000 sequences were called active. Cut-off read from the data, not from the text of the source: active = GI50 up to about 1.1 µM and inactive = higher. These entries were drawn from the full list. Potency and affinity values are given separately.
# Test system: RXF 393
row,Substance,GI50 [µM]
1,"[Bis(aminomethyl)tetramethylenesilane]tetrachloropaltinum(IV), CHEMBL2146189",25.4
2,"[Bis(aminomethyl)pentamethylenesilane]tetrachloropaltinum(IV), CHEMBL2146204",7.35
3,"[Bis(aminomethyl)dimethylsilane]tetrachloroplatinum(IV), CHEMBL2146190",3.59
4,"[Bis(aminomethyl)dimethylsilane]dichloroplatinum (II), CHEMBL2146201",34.2
5,"[Bis(aminomethyl)pentamethylenesilane]dichloropaltinum(II), CHEMBL2146202",2.92
6,"cis-Bis[[(trimethylsilyl)methyl]amino]tetrachloroplatinum(IV), CHEMBL2146191",2.72
7,"[Bis(aminomethyl)tetramethylenesilane]dichloropaltinum(II), CHEMBL2146205",12.6
8,"[Bis(aminomethyl)diethylsilane]tetrachloroplatinum(IV), CHEMBL2146203",17.4
9,"CISPLATIN, CHEMBL11359",3.33
10,"mu-(1,7-nanodiamine-N,N')bis-(cis-aminedichloroplatimum (II)), CHEMBL2146215",15.4
